According to ChEMBL document CHEMBL4513216, “Probing the Open Global Health Chemical Diversity Library for Multistage-Active Starting Points for Next-Generation Antimalarials” (ACS Infect Dis, 2020):
Out of some 65,000 compounds screened, about 2,100 (3.2%) showed an effect of 50% or more. The median lay at about -52%. Shown is part of a subset that was picked to be rich in strong results.

Test system: Plasmodium falciparum
Assay: Screen against P. falciparum Asexual Blood Stage (ABS), at 5uM
Assay type: functional, Dd2
Details: tested at 5 uM

Compound	INHIBITION [%]
O=C(CN1CCCC(Cn2cncn2)C1)NCCCc1ccccc1 (stereo unspecified)	-62.6
COC(=O)NCCC(=O)NC(c1ccc(Cl)cc1)C(F)(F)F (stereo unspecified)	63.6
CCc1ccc(CN2CCCCC2c2n[nH]cc2-c2cc(C)no2)cc1 (stereo unspecified)	33.5
Cc1cnc(CCN(C)C(=O)c2cccc(C)c2O)s1	-152
CC(C)c1nc(CN(C)C2CCN(CCNS(C)(=O)=O)C2)no1 (stereo unspecified)	-20.9
N#CC1(NC(=O)c2ccc(F)c(Br)c2)CCSC1 (stereo unspecified)	-155
CSC(C)(C)CNC(=O)NC1CCN(CC=C(C)C)CC1	-10.7
Cc1ccc(CN2CCc3c(nnn3C)C2COCc2ccccc2)s1 (stereo unspecified)	-109
CN(Cc1ccoc1)C(=O)Cn1ncc(N(C)C)cc1=O	-36.7
Cn1cc(CNC2CCCOc3c(Cl)cccc32)cn1 (stereo unspecified)	20.3
COc1cccc(OCCNCc2c(C)nn(C)c2N(C)C)c1	-31.9
CC(C)C(=O)N1CCC2(CN(CC3CCCC3)C2)C1	-67.5
CC(C)[C@H](N)CC(=O)Nc1nc(-c2cnc(N3CCOCC3)nc2)cs1	-62.3
CNCCCNc1nc(C2CCCC2)nc2c1cnn2C	-38.7
Cc1cnn(CCNCC(O)COc2ccc(F)cc2)c1 (stereo unspecified)	47.3
COc1ccc(CN2CCCN(C(=O)C(C)n3ccnc3)CC2)cc1 (stereo unspecified)	63.1
CC(C)N1[C@H](Cn2cccn2)C[C@@H]2CN(Cc3ccoc3)CC[C@@H]21	40.6
CCN(Cc1ccncc1)C(=O)CCn1c(C)cc2ccccc21	56.5
Cc1cnn(C2CCCN(C(=O)c3cccc4c3OCO4)C2)c1 (stereo unspecified)	-116
CNS(=O)(=O)c1cccc(C(C)NCc2ccncc2)c1 (stereo unspecified)	-51.1
Cc1[nH]c2ccc(CNc3cc(C(=O)NC(C)C)ccn3)cc2c1C	-115
CC(=O)N1CCO[C@@H]2CN(S(=O)(=O)C3CC3)C[C@@H]2C1	-114

Compound	INHIBITION [%]
O=C(Cc1cccs1)Nc1cnn(C2CCOCC2)c1	-142
CCOC(=O)[C@H]1[C@@H](O)C(=O)N(C)C12CCN(C(=O)CC1CCCC1)CC2	-1.62
CCN(CC)CC1CN(Cc2ccc(C)s2)Cc2nccn2C1 (stereo unspecified)	66.7
O=C(NC1CCCC1)c1nc(COc2ccc3c(c2)OCO3)no1	-118
N[C@@H]1c2ccccc2C2(CCN(c3ccc(C(F)(F)F)cn3)CC2)[C@H]1O	-38.4
Cc1n[nH]cc1CNC(=O)Nc1cccc(OCC(F)(F)F)c1	-31.6
CCOCC(=O)N1C[C@@H]2COC[C@]2(c2nc(C)no2)C1	-63.5
COCC(=O)N1CCC2(CCN(Cc3ccccn3)CC2)CC1	-158
CCOc1cc(CN(C)CCC(=O)OC)ccc1OC(F)F	-133
O=C(NCc1cncc2c1CCN(C1CCOCC1)C2)c1ccco1	-81.7
Cn1nccc1CCNC(=O)[C@H]1CNC[C@H](C(=O)N2CCCC2)C1	-22.7
O=C(NC1CCCC1)c1ccnc(C2CCNCC2)c1	-131
Cc1nc(CN2CCCC(NCc3ccc4ccccc4c3)C2)no1 (stereo unspecified)	-9.17
C/N=C1/c2cc3cc(OC)ccc3n2CCN1Cc1ccccc1	25.3
Cc1nnc(N2C[C@@H](OCCCn3cccn3)[C@H]3OCCC[C@H]32)s1	-31.4
Cc1cccn2c(CC(=O)N3CCC(CCn4cccn4)CC3)cnc12	-1.65
CC(C)c1cnc(CN(C)C2CCN(CCc3cnn(C)c3)C2)o1 (stereo unspecified)	-112
CC(=O)N1CCN(C(=O)C[C@@H]2C[C@@H](C(C)C)[C@H](CC#N)C=C2C)CC1	53.5
O=C(CC1CC1)N1C[C@H]2CN(CC3CC3)C(=O)[C@H]2C1	-64.7
COc1ccc(CN2CCc3ncnc(C4CC4)c3CC2)cc1	-30.4
CCn1nc(C)c(C(=O)N2CCC(Nc3ccc(C)nn3)CC2)c1C	-18.1
COc1ncccc1CN1C[C@H]2C[C@@H](C(=O)NCC3CC3)N(C)[C@H]2C1	51.2

Compound	INHIBITION [%]
COc1cc(C)sc1C(=O)NCCC(=O)N(C)Cc1ccccc1	59.3
CC(C)[C@@H]1CN(Cc2ccsc2)C[C@H]1NS(=O)(=O)N(C)C	66.3
CN1CCCC1c1cc2cccnc2n1Cc1ccc(F)cc1 (stereo unspecified)	69.9
CCn1c(CN2CCN(CC(N)=O)CC2)nc2c(F)cccc21	-147
CN(Cc1cccnc1)C1COC2(CCN(Cc3nccs3)CC2)C1 (stereo unspecified)	-52.5
COC(=O)c1ccc(-c2noc(CN(CCO)Cc3cccs3)n2)cc1	-63.8
COCCCNC(=O)CN1CCC(N2CCN(C)C2=O)CC1	-137
Cc1cc(C)c2nc(CN3CC[C@@H](O)C3)cc(O)c2c1	-6.9
O=c1occ(CN2CCSCC2)c(O)c1CN1CCCC1	-7.27
CN(Cc1ccccc1)CC1CC2(CO1)CN(Cc1cnn(C)c1)C2 (stereo unspecified)	52.1
Cc1n[nH]c(C)c1C1COCCN1C(=O)c1cccc(F)c1F (stereo unspecified)	49.6
COc1ccc(C[C@H]2CN(Cc3ccoc3)CC[C@@H]2OC)cc1	64.8
CCN1CCCC(O)(CN(C)Cc2c(C)nn(C)c2C)C1 (stereo unspecified)	-105
CC(O)CN1CCN(C(=O)c2cc3ccccc3n2C)CC1 (stereo unspecified)	-75.1
CN(C)c1ccc(CNC2(c3ccc(F)cc3)CCOCC2)cc1F	28.8
CNS(=O)(=O)c1cc(C)c2[nH]c(=O)cc(C)c2c1	-73.5
COc1ccccc1N1CCC(CNCc2c(C)nn(C)c2OC)C1 (stereo unspecified)	53.5
Cc1ccc(N2CC[C@@H]3[C@@H]2CCN3C(=O)Cc2ccccc2)nn1	-79
COCC(=O)N(C)Cc1nc(N2CCCC2)ncc1-c1ccncc1	-9.28
Cc1noc(C)c1CN1CCC2(COCc3cnc(N(C)C)nc32)C1 (stereo unspecified)	26.7
O=C(CCN1CCCO1)N1CC[C@@H](c2ccc3ccccc3c2)[C@H](O)C1	15.7
CC(C)CN1CCN(C(=O)CCn2cccn2)CC1	67.8
